# Test results as given in publication PMC7862700, “An all-to-all approach to the identification of sequence-specific readers for epigenetic DNA modifications on cytosine”.
# Assays:
# Test in all cases: DAPPL (digital affinity profiling via proximity ligation, sequencing); 10 mM Tris-HCl pH 7.5, 50 mM NaCl, 1 mM DTT, 4% glycerol, room temperature, 30 min; GST-TFs on glutathione beads, 16-mer random dsDNA library, 0.1% formaldehyde crosslink after washing; high values mean tight binding
# Conditions in all cases: protein: recombinant; tags: N-terminal GST; dsDNA, one strand shown
# FLI1 = target: T1, FLI1 (Homo sapiens, UniProt Q01543 1-452)
# T1 sequence: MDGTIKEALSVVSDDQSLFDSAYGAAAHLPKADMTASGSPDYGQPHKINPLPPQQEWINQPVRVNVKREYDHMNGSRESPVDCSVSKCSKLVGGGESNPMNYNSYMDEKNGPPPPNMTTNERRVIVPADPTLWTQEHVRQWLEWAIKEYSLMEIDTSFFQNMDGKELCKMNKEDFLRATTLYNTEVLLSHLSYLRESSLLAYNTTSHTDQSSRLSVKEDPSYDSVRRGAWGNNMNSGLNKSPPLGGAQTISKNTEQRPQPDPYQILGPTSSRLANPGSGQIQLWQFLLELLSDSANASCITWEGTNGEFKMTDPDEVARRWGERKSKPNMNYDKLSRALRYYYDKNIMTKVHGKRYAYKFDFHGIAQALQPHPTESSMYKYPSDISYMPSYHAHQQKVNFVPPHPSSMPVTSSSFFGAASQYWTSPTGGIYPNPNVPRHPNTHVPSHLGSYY
# How it was run: (§1)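 Human transcription factors carrying a GST fusion were produced in yeast, bound to glutathione beads, tagged with DNA barcodes and pooled together with a tag-only sample. Each pool was held with 200 nmole of a random double-stranded 16-mer DNA library in Tris/NaCl/DTT/glycerol buffer for 30 min at room temperature, then washed, crosslinked in 0.1% formaldehyde, proximity-ligated with BsaI/T4 ligase (1 h, 37 °C), PCR-amplified and sequenced on an Illumina NextSeq500. Binding signal is the read frequency of each hexamer for a given factor divided by its frequency in the tag-only sample.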
# GABPA = target: T2, GABPA (Homo sapiens, UniProt Q06546 1-454)
# T2 sequence: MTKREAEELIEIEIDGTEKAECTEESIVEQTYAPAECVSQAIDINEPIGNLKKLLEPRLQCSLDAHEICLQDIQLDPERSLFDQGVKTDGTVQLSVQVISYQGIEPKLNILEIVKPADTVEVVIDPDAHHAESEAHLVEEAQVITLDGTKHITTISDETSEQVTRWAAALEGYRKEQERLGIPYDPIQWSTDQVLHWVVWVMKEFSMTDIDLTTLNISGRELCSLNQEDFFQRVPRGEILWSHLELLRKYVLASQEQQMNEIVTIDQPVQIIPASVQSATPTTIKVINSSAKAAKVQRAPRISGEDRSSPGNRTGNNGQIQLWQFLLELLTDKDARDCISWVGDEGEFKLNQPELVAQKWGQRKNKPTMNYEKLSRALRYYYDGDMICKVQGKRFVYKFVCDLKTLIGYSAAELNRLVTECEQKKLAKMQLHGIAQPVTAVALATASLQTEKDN
# How it was run: as §1
# ERG = target: T3, ERG (Homo sapiens, UniProt P11308 1-479)
# T3 sequence: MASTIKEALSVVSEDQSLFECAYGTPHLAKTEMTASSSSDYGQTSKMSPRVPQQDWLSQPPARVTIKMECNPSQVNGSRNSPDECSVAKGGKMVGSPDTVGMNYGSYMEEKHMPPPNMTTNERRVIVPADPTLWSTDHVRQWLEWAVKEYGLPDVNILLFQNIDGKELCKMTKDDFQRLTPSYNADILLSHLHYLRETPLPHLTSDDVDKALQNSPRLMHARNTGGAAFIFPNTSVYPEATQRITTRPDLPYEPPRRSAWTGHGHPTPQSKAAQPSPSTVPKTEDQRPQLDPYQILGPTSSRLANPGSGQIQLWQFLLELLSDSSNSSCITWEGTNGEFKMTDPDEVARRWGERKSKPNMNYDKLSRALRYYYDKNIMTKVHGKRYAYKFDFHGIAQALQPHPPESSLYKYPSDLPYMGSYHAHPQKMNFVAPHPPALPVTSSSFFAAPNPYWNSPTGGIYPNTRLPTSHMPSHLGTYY
# How it was run: as §1
# ELF1 = ELF1 (Homo sapiens, UniProt P32519 1-619)
# How it was run: as §1
# EHF = target: T4, EHF (Homo sapiens, UniProt Q9NZC4 1-300)
# T4 sequence: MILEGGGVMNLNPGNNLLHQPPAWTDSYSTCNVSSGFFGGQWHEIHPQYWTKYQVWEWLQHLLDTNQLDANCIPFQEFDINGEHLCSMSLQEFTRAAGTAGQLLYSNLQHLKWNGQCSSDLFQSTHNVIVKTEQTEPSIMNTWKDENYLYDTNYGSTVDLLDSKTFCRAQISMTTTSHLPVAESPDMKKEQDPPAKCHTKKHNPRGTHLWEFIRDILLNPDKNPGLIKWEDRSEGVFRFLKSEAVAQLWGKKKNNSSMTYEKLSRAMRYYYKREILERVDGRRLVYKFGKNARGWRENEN
# How it was run: as §1
# SPI1 = SPI1 (Homo sapiens, UniProt P17947 1-270)
# How it was run: as §1
# SPIB = SPIB (Homo sapiens, UniProt Q01892 1-262)
# How it was run: as §1
# ELK3 = target: T5, ELK3 (Homo sapiens, UniProt P41970 1-407)
# T5 sequence: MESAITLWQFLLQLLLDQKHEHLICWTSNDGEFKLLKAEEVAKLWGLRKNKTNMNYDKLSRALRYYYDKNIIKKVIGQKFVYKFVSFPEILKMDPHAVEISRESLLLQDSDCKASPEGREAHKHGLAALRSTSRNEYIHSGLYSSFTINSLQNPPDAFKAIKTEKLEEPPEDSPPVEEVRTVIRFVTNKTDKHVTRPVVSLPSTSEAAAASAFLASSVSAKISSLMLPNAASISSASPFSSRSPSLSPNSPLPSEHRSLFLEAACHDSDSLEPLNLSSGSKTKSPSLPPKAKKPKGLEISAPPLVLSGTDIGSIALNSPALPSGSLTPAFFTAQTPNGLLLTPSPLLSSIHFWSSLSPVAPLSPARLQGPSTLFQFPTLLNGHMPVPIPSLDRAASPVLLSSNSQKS
# How it was run: as §1
# FEV = target: T6, FEV (Homo sapiens, UniProt Q99581 1-238)
# T6 sequence: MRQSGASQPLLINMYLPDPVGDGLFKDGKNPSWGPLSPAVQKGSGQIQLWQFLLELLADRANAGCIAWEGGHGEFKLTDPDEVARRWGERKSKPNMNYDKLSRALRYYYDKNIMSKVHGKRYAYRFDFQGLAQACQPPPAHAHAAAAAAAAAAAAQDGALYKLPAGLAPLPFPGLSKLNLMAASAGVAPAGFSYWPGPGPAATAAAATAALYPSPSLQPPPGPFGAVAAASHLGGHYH
# How it was run: as §1
# ETV5 = ETV5 (Homo sapiens, UniProt P41161 1-510)
# How it was run: as §1
# SPIC = target: T7, SPIC (Homo sapiens, UniProt Q8N5J4 1-248)
# T7 sequence: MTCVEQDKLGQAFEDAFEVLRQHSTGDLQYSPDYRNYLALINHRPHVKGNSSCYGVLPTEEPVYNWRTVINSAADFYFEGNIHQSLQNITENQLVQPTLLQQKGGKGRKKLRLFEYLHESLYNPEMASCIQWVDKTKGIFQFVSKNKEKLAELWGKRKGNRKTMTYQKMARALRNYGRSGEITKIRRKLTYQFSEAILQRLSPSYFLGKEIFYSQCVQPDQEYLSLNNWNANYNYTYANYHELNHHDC
# How it was run: as §1
# ELF4 = ELF4 (Homo sapiens, UniProt Q99607 1-663)
# How it was run: as §1
# ETV1 = ETV1 (Homo sapiens, UniProt P50549 1-477)
# How it was run: as §1
# ERF = target: T8, ERF (Homo sapiens, UniProt P50548 1-548)
# T8 sequence: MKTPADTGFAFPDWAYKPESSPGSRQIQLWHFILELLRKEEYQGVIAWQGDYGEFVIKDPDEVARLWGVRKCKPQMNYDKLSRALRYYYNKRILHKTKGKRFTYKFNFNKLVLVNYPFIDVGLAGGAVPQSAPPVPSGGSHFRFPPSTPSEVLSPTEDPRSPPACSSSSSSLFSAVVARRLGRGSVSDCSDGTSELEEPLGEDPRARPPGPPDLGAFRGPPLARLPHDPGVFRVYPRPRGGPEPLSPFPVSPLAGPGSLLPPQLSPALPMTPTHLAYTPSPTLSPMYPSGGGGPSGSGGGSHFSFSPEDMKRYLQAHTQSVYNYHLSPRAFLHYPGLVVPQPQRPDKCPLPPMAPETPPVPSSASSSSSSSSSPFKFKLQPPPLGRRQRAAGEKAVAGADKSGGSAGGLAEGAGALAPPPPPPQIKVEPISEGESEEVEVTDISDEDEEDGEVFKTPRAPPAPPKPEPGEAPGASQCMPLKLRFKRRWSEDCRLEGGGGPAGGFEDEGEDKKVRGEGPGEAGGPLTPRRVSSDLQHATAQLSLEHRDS
# How it was run: as §1
# ETV3L = target: T9, ETV3L (Homo sapiens, UniProt Q6ZN32 1-361)
# T9 sequence: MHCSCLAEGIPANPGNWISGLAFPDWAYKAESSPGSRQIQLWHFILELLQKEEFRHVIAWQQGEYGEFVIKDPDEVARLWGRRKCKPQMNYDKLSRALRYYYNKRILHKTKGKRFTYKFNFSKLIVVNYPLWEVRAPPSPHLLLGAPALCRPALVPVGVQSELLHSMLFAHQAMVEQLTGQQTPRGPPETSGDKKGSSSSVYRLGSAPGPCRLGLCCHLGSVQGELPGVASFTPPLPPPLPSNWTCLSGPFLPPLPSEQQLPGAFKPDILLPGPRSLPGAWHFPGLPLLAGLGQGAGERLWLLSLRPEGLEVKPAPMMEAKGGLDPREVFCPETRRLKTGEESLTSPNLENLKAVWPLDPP
# How it was run: as §1
# ETS2 = target: T10, ETS2 (Homo sapiens, UniProt P15036 1-469)
# T10 sequence: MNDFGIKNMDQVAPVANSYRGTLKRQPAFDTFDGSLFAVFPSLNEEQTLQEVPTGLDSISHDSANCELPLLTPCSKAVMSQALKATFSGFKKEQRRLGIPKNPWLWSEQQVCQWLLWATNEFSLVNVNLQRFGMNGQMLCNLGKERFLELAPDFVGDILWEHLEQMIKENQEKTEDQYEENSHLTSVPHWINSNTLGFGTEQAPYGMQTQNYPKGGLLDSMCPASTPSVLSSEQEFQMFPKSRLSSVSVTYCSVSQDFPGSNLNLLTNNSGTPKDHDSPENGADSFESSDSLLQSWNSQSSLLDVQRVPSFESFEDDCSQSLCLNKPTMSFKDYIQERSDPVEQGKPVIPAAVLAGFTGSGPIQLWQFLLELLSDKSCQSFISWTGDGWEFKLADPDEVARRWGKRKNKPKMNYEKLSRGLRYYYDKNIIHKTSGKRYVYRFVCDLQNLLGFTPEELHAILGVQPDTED
# How it was run: as §1
# SPDEF = target: T11, SPDEF (Homo sapiens, UniProt O95238 1-335)
# T11 sequence: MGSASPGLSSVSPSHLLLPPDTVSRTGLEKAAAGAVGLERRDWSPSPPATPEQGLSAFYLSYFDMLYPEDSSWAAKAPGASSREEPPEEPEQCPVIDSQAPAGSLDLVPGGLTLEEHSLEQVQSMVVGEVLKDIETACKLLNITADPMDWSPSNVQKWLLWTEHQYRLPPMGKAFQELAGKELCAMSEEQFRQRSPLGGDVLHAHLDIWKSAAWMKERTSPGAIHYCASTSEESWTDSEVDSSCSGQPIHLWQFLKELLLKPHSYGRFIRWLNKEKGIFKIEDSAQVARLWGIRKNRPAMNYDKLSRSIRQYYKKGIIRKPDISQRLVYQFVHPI
# How it was run: as §1
# ETV3 = target: T12, ETV3 (Homo sapiens, UniProt P41162-2 1-143)
# T12 sequence: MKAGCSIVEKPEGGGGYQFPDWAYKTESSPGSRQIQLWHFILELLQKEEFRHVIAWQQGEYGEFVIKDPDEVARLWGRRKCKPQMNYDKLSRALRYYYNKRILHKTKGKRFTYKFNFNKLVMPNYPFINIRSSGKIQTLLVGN
# How it was run: as §1
# ETV6 = ETV6 (Homo sapiens, UniProt P41212 1-452)
# How it was run: as §1
# ETV5, sequence (P41161 whole entry): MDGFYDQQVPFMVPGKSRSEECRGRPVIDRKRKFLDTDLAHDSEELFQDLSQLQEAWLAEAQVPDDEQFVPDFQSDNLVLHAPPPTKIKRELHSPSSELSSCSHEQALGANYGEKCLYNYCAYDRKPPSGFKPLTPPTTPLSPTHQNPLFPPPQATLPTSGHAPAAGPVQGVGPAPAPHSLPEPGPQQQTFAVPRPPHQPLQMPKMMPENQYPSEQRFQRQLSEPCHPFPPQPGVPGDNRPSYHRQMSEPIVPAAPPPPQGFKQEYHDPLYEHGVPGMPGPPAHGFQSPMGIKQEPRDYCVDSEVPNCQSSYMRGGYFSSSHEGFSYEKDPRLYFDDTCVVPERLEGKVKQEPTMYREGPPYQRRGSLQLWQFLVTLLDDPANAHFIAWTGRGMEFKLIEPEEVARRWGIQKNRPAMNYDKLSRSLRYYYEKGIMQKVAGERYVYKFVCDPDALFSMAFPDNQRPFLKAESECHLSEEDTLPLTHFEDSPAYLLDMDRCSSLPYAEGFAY
# ELF4, sequence (Q99607 whole entry): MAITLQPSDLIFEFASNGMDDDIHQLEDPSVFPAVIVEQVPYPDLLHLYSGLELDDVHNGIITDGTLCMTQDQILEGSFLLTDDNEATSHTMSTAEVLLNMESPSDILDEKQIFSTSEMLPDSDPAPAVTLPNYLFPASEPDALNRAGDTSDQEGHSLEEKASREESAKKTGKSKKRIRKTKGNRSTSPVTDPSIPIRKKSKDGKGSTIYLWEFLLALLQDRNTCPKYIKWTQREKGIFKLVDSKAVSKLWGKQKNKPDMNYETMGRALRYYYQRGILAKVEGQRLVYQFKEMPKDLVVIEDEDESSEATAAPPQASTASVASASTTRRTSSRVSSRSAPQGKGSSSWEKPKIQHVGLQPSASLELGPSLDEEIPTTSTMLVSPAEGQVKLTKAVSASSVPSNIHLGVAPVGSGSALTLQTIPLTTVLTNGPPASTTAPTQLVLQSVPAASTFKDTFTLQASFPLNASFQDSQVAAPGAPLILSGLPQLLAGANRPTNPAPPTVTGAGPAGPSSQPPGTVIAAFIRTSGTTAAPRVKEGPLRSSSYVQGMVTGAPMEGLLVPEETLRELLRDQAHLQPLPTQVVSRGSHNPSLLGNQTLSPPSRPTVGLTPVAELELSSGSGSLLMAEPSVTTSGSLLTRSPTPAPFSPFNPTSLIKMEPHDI
# SPIB, sequence (Q01892 whole entry): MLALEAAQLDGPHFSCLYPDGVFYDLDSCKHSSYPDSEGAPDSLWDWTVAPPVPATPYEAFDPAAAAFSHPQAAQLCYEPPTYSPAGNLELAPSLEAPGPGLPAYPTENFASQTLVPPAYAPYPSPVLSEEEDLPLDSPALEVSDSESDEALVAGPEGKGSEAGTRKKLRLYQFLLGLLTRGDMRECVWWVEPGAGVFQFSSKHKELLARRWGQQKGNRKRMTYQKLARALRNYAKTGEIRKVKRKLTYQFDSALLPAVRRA
# ELF1, sequence (P32519 whole entry): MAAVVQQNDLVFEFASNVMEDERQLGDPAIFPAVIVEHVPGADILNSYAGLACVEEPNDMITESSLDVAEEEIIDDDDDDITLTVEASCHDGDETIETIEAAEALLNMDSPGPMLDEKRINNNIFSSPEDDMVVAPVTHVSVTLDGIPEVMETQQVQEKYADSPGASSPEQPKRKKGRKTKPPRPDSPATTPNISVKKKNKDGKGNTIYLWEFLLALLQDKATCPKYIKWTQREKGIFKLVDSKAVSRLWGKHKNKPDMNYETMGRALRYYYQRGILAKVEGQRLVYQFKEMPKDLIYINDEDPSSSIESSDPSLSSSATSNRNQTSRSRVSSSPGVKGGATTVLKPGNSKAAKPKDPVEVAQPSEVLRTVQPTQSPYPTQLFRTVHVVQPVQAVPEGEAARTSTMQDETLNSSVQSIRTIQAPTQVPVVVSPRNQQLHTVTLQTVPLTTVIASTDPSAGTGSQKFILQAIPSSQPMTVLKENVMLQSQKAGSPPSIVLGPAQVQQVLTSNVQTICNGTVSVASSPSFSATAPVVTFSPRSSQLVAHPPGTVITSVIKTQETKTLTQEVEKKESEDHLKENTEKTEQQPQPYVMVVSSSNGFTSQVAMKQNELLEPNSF
# ETV6, sequence (P41212 whole entry): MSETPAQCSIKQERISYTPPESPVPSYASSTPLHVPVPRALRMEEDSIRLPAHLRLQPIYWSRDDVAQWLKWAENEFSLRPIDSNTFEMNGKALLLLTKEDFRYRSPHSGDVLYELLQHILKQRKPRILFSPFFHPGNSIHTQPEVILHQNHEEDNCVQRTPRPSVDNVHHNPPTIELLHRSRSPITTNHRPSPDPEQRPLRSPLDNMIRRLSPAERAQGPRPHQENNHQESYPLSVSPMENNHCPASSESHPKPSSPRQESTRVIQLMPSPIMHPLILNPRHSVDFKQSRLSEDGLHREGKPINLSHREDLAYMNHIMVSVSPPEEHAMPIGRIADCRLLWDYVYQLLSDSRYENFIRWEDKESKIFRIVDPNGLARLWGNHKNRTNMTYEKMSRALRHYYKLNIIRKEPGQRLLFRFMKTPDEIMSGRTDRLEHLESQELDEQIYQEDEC
# ETV1, sequence (P50549 whole entry): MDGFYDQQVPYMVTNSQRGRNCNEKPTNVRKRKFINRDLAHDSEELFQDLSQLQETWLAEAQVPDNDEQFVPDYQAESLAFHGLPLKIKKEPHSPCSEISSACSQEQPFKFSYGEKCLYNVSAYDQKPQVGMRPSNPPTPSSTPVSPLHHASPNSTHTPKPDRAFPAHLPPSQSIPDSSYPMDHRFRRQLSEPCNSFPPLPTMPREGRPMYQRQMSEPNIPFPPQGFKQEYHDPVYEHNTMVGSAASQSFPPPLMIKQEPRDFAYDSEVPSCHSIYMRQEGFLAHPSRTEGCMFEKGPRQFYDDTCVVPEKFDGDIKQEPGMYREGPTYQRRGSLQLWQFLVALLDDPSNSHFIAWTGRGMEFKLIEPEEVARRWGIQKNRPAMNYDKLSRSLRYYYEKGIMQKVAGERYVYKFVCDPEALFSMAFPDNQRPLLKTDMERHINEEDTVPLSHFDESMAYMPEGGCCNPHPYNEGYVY
sequence,measurement,setting,value
AAAGCG,binding signal,FLI1,"1.01 fold enrichment (6-mer frequency, TF over GST control)"
same,binding signal,GABPA,"1.03 fold enrichment (6-mer frequency, TF over GST control)"
same,binding signal,ERG,"1.09 fold enrichment (6-mer frequency, TF over GST control)"
same,binding signal,ELF1,"1.06 fold enrichment (6-mer frequency, TF over GST control)"
same,binding signal,EHF,"1.1 fold enrichment (6-mer frequency, TF over GST control)"
same,binding signal,SPI1,"1.53 fold enrichment (6-mer frequency, TF over GST control)"
same,binding signal,SPIB,"1.1 fold enrichment (6-mer frequency, TF over GST control)"
same,binding signal,ELK3,"1.08 fold enrichment (6-mer frequency, TF over GST control)"
same,binding signal,FEV,"1.06 fold enrichment (6-mer frequency, TF over GST control)"
same,binding signal,ETV5,"1.18 fold enrichment (6-mer frequency, TF over GST control)"
same,binding signal,SPIC,"1.08 fold enrichment (6-mer frequency, TF over GST control)"
same,binding signal,ELF4,"1.11 fold enrichment (6-mer frequency, TF over GST control)"
same,binding signal,ETV1,"1.05 fold enrichment (6-mer frequency, TF over GST control)"
same,binding signal,ERF,"1.13 fold enrichment (6-mer frequency, TF over GST control)"
same,binding signal,ETV3L,"1.04 fold enrichment (6-mer frequency, TF over GST control)"
same,binding signal,ETS2,"1.04 fold enrichment (6-mer frequency, TF over GST control)"
same,binding signal,SPDEF,"1.03 fold enrichment (6-mer frequency, TF over GST control)"
same,binding signal,ETV3,"1.14 fold enrichment (6-mer frequency, TF over GST control)"
same,binding signal,ETV6,"1.1 fold enrichment (6-mer frequency, TF over GST control)"
